Where two headings read alike, the source gives them in different places.
Legend:
Set-up in all cases: species or system human, MV4-11 + K-562 + COLO205 + SK-N-BE2 + OVCAR-8
AURKB = conditions: read-out: apparent Kd, compound concentrations: 100 nM and 1000 nM (sheet 'Samples'), n = 1
DCTPP1 = conditions: read-out: apparent Kd; compound concentrations: 100 nM and 1000 nM (sheet 'Samples'), CATDS: 8.7325060780524003E-2; n = 1
DDR2 = conditions: read-out: apparent Kd; compound concentrations: 100 nM and 1000 nM (sheet 'Samples'), CATDS: 8.3380311484054601E-2; n = 1
FLT3 = conditions: read-out: apparent Kd, compound concentrations: 100 nM and 1000 nM (sheet 'Samples'), n = 1
FLT4 = conditions: read-out: apparent Kd; compound concentrations: 100 nM and 1000 nM (sheet 'Samples'), CATDS: 9.3314690514963106E-2; n = 1
PDGFRB = conditions: read-out: apparent Kd, compound concentrations: 100 nM and 1000 nM (sheet 'Samples'), n = 1
PI4KB = conditions: read-out: apparent Kd; compound concentrations: 100 nM and 1000 nM (sheet 'Samples'), CATDS: 0.119169210644034; n = 1
PIK3CD = conditions: read-out: apparent Kd; compound concentrations: 100 nM and 1000 nM (sheet 'Samples'), CATDS: 0.38237858605116598; n = 1
TAOK1 = conditions: read-out: apparent Kd; compound concentrations: 100 nM and 1000 nM (sheet 'Samples'), CATDS: 9.5219877084068302E-2; n = 1
EIF2AK1 = conditions: read-out: apparent Kd, compound concentrations: 100 nM and 1000 nM (sheet 'Samples'), n = 1
BUB1 = conditions: read-out: apparent Kd, compound concentrations: 100 nM and 1000 nM (sheet 'Samples'), n = 1
CIT = conditions: read-out: apparent Kd; compound concentrations: 100 nM and 1000 nM (sheet 'Samples'), CATDS: 0.144210490801775; n = 1
CSNK1D = conditions: read-out: apparent Kd; compound concentrations: 100 nM and 1000 nM (sheet 'Samples'), CATDS: 0.10890792541592099; n = 1
GAK = conditions: read-out: apparent Kd; compound concentrations: 100 nM and 1000 nM (sheet 'Samples'), CATDS: 0.122345585139645; n = 1
MAPK10 = conditions: read-out: apparent Kd; compound concentrations: 100 nM and 1000 nM (sheet 'Samples'), CATDS: 0.135593379838652; n = 1
MAPK14 = conditions: read-out: apparent Kd; compound concentrations: 100 nM and 1000 nM (sheet 'Samples'), CATDS: 0.115463865520786; n = 1
MAPK9 = conditions: read-out: apparent Kd; compound concentrations: 100 nM and 1000 nM (sheet 'Samples'), CATDS: 0.122740421728674; n = 1
MAPKAPK2 = conditions: read-out: apparent Kd, compound concentrations: 100 nM and 1000 nM (sheet 'Samples'), n = 1
EGFR = conditions: read-out: apparent Kd; compound concentrations: 100 nM and 1000 nM (sheet 'Samples'), CATDS: 9.4589689461148804E-2; n = 1
LIMK1 = conditions: read-out: apparent Kd; compound concentrations: 100 nM and 1000 nM (sheet 'Samples'), CATDS: 8.0890535197294403E-2; n = 1
LIMK2 = conditions: read-out: apparent Kd; compound concentrations: 100 nM and 1000 nM (sheet 'Samples'), CATDS: 0.109376912936183; n = 1
NNT = conditions: read-out: apparent Kd; compound concentrations: 100 nM and 1000 nM (sheet 'Samples'), CATDS: 8.6496378870903501E-2; n = 1
TESK2 = conditions: read-out: apparent Kd; compound concentrations: 100 nM and 1000 nM (sheet 'Samples'), CATDS: 9.3788253526120594E-2; n = 1
BMP2K = conditions: read-out: apparent Kd; compound concentrations:100 nM and 1000 nM (sheet 'Samples'); n = 1
MAP3K1 = conditions: read-out: apparent Kd; compound concentrations:100 nM and 1000 nM (sheet 'Samples'); n = 1
MAP4K5 = conditions: read-out: apparent Kd; compound concentrations:100 nM and 1000 nM (sheet 'Samples'); n = 1
NUAK2 = conditions: read-out: apparent Kd; compound concentrations:100 nM and 1000 nM (sheet 'Samples'); n = 1
PLK1 = conditions: read-out: apparent Kd; compound concentrations:100 nM and 1000 nM (sheet 'Samples'); n = 1
STK10 = conditions: read-out: apparent Kd; compound concentrations:100 nM and 1000 nM (sheet 'Samples'); n = 1
CAMK2B = conditions: read-out: apparent Kd; compound concentrations: 100 nM and 1000 nM (sheet 'Samples'), CATDS: 0.32138183230231099; n = 1
FN3K = conditions: read-out: apparent Kd; compound concentrations: 100 nM and 1000 nM (sheet 'Samples'), CATDS: 0.15794853926882399; n = 1
ICK = conditions: read-out: apparent Kd; compound concentrations: 100 nM and 1000 nM (sheet 'Samples'), CATDS: 0.184620648021635; n = 1

For `Cn1ccc2ncnc(Oc3ccc(NC(=O)Nc4ccccc4)cc3)c21` [TPKI-69], the potency estimated from few doses (AURKB; CATDS: 0.138800296841457) was 695 nM, the potency estimated from few doses (DCTPP1) was 2030 nM and the potency estimated from few doses (DDR2) was 2350 nM. The potency estimated from few doses (FLT3; CATDS: 0.108927417624357) was 1150 nM, the potency estimated from few doses (FLT4) was 1680 nM and the potency estimated from few doses (PDGFRB; CATDS: 0.111791794909036) was 1080 nM. It also gave a potency estimated from few doses (PI4KB) of 943 nM, a potency estimated from few doses (PIK3CD) of 142 nM and a potency estimated from few doses (TAOK1) of 1600 nM.
For `Cn1cc(-c2ccc3c(c2)CCN3C(=O)Cc2cc(F)cc(F)c2F)c2c(N)ncnc21` [GSK2634140A], the potency estimated from few doses (AURKB; CATDS: 0.49376947402656801) was 1300 nM and the potency estimated from few doses (EIF2AK1; CATDS: 0.50638977254874895) was 1240 nM.
With `Fc1ccc(-c2nn3c(OCC(F)(F)F)cccc3c2-c2ccncc2)cc1` [GW514784X] the potency estimated from few doses (BUB1; CATDS: 0.17934012366879401) was 448 nM, the potency estimated from few doses (CIT) was 646 nM and the potency estimated from few doses (CSNK1D) was 1160 nM. It also gave a potency estimated from few doses (GAK) of 890 nM, a potency estimated from few doses (MAPK10) of 725 nM and a potency estimated from few doses (MAPK14) of 1010 nM. The potency estimated from few doses (MAPK9) was 884 nM and the potency estimated from few doses (MAPKAPK2; CATDS: 0.10049167184689101) was 1420 nM.
`Nc1ncnc2scc(-c3ccc(NC(=O)Cc4cc(F)ccc4F)cc3)c12.O=C(O)C(F)(F)F` [SB-731254-M] was tested, and the potency estimated from few doses (AURKB; CATDS: 0.15442610034884699) was 399 nM, the potency estimated from few doses (EGFR) was 1180 nM and the potency estimated from few doses (EIF2AK1; CATDS: 0.14381895647439999) was 457 nM. The potency estimated from few doses (FLT3; CATDS: 0.410073684021382) was 85.2 nM, the potency estimated from few doses (LIMK1) was 1910 nM and the potency estimated from few doses (LIMK2) was 817 nM. For the same compound, the potency estimated from few doses (NNT) was 1530 nM, the potency estimated from few doses (PDGFRB; CATDS: 9.2318331607570206E-2) was 1260 nM and the potency estimated from few doses (TESK2) was 1210 nM.
With `C[C@@H](Oc1cc(-n2cnc3ccc(OCC4CCN(C)CC4)cc32)sc1C(N)=O)c1ccccc1C(F)(F)F` [GSK326090A] the potency estimated from few doses (BMP2K) was 1900 nM, the potency estimated from few doses (MAP3K1) was 1240 nM and the potency estimated from few doses (MAP4K5) was 203 nM. It also gave a potency estimated from few doses (NUAK2) of 411 nM, a potency estimated from few doses (PLK1) of 67.7 nM and a potency estimated from few doses (STK10) of 1720 nM.
`CSc1ccc(-c2nc3n(c2-c2ccncc2)CCC3)cc1` [SKF-105561] gave a potency estimated from few doses (BUB1; CATDS: 0.15968057437579899) of 2300 nM, a potency estimated from few doses (CAMK2B) of 557 nM and a potency estimated from few doses (FN3K) of 2370 nM. The potency estimated from few doses (ICK) was 1580 nM and the potency estimated from few doses (MAPKAPK2; CATDS: 0.25784854376508698) was 803 nM.

— paper PMC11062922 (Nature Chemical Biology, 2023)
